Records with an inconclusive call do not appear. More than one record can exist for a structure, and the calls need not agree. Calls of active or inactive are those of the source. How the source made its calls, unless noted: active means hit-call score of the fitted dose curve at least 0.9, where 1 is the maximum; inactive means score below 0.9.
What was measured:
[1] = molecular target: Estrogen receptor beta (Homo sapiens) (UniProt Q92731); experiment: OT_ER_ERbERb_1440: Odyssey Thera (OT) 24-hour HEK293T Protein-Complementation Assay for Estrogen Receptor-beta/-beta Homodimer (AID 2283380; active means hit-call score of the fitted dose curve at least 0.9, where 1 is the maximum;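 further: scored as signal increase over DMSO baseline for both agonists and antagonists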)
In short: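 HEK293T cells stably expressing ER beta LBD (aa 310-547) homodimer fragment-complementation reporter, dosed 24 h. Cells formaldehyde-fixed, Draq5-stained; gain in nuclear (agonist) or nuclear plus cytoplasmic (antagonist) fluorescence versus DMSO read by laser scanning cytometry.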

[2] = molecular target: Retinoic acid receptor RXR-alpha (Homo sapiens) (UniProt P19793); experiment: OT_NURR1_NURR1RXRa_0480: Odyssey Thera (OT) 8-hour HEK293T Protein Complementation Assay for Nurr1/retinoid X receptor (RXR) (AID 2283385; active means hit-call score of the fitted dose curve at least 0.9, where 1 is the maximum)
In short: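 Interaction of bait and prey reconstitutes a functional reporter, whose fluorescence was measured in HEK293T cells dosed with compound for 8 hours. Signal gain relative to DMSO defined the single endpoint.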

[3] = ACEA_AR_agonist_AUC_viability: ACEA Biosciences xCELLigence Real-Time Cell Analysis on Androgen Receptor Agonism for Viability (AID 2283775; active means hit-call score of the fitted dose curve at least 0.9, where 1 is the maximum;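 on AC50: viability read 80 hours after compound addition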)
In short: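 22Rv1 cells; impedance growth kinetics; 8-pt 1:4 dilutions from 100 uM top final, ≤0.5% DMSO; n = 2; 80 h read; AUC viability, loss-of-signal vs DMSO.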

[4] = ACEA_AR_antagonist_AUC_viability: ACEA Biosciences xCELLigence Real-Time Cell Analysis on Androgen Receptor Antagonism for Viability (AID 2283776; active means hit-call score of the fitted dose curve at least 0.9, where 1 is the maximum;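 further: 22Rv1 human prostate cancer cells growing on impedance electrode plates; area under impedance growth curve at 80 h after dosing as viability; hits lower the growth signal relative to DMSO meaning cytotoxicity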)
In short: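 Impedance read-out (RT-CES): area under growth curve at 80 h post-dose, loss of signal scored vs DMSO baseline. 22Rv1 cells; 8-pt 1:4 series, top 100 uM final, ≤0.5% DMSO; biological duplicate.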

[5] = CCTE_Harrill_HTTr_Apoptosis_MCF7: CCTE's 6-hour Apoptosis Assessment for the High-Throughput Transcriptomics (HTTr) Platform, in MCF-7 cells cultured in DMEM + 10% fetal bovine serum, Harrill Lab (AID 2284011)
In short: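 Apoptosis in MCF-7 cells grown in DMEM with 10% fetal bovine serum was scored after a six hour exposure by high content imaging of caspase-3/7 activation (CellEvent Caspase 3/7 Green), with DMSO serving as negative control and baseline.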

[6] = ATG_ERE_CIS: Attagene CIS-FACTORIAL HepG2 Assay for Estrogen Response Element (ERE) (AID 2282940); settings: HepG2 ERE cis-reporter, Attagene RNA transcript; actives raise or lower the signal
In short: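 Readout: reporter mRNA induction by RT-PCR, FAM-labelled primer extension, HpaI digestion and capillary electrophoresis, 24 h after dosing transfected HepG2 cells. Endogenous transcription factors act on cis-element-regulated reporters. Gain or loss fitted against DMSO.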

[7] = CCTE_Harrill_HTTr_Viability_MCF7: CCTE's 6-hour Cell Viability Assessment for the High-Throughput Transcriptomics (HTTr) Platform, in MCF-7 cells cultured in DMEM + 10% fetal bovine serum, Harrill Lab (AID 2284010)
In short: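 Read-out is propidium iodide gain of signal by high-content imaging, reflecting membrane integrity loss. Measurements are taken 6 h after dosing, eight concentrations per chemical, with DMSO serving as baseline for bidirectional curve fitting.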

[8] = molecular target: Retinoic acid receptor RXR-alpha (Homo sapiens) (UniProt P19793); experiment: OT_NURR1_NURR1RXRa_1440: Odyssey Thera (OT) 24-hour HEK293T Protein Complementation Assay for Nurr1/retinoid X receptor (RXR) (AID 2283386; active means hit-call score of the fitted dose curve at least 0.9, where 1 is the maximum)
In short: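 Steps: fragment-tagged Nurr1 and RXRα expressed in HEK293T; compounds added; after 24 h, complemented reporter quantified by fluorescence intensity; signal increase over DMSO fitted as the single endpoint.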

[9] = molecular target: Bile acid receptor (Homo sapiens) (UniProt Q96RI1); experiment: ATG_FXR_TRANS: Attagene TRANS-FACTORIAL HepG2 Assay for Farnesoid X Receptor (FXR) (AID 2282979; active means hit-call score of the fitted dose curve at least 0.9, where 1 is the maximum;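 further: hits raise reporter mRNA above DMSO so AC50 marks FXR activation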); settings: HepG2 Attagene TRANS FXR-GAL4 reporter transcription
In short: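 After 24 h chemical treatment of transfected HepG2 cells, GAL4-UAS reporter transcripts driven by an exogenous FXR-GAL4 fusion were measured by RT-PCR and capillary electrophoresis. Increases over DMSO were fitted.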

[10] = BSK_4H_Eotaxin3: BioMAP Diversity Plus: 4H Assay for Eotaxin 3 Biomarker Activity (AID 2283000); settings: primary human endothelial cells (HUVEC); actives raise or lower the signal
In short: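 ELISA quantitation of CCL26 (Eotaxin-3) protein from chemically dosed human vascular endothelial cells at 24 h; increases and decreases both scored relative to DMSO-treated baseline.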

[11] = read-out: Intercellular Adhesion Molecule 1 (ICAM1), ICAM1 (gene 3383); experiment: BSK_3C_ICAM1: BioMAP Diversity Plus: 3C Assay for Intercellular Adhesion Molecule 1 (ICAM1) Biomarker Activity (AID 2283003); settings: primary human endothelial cells (HUVEC); actives raise or lower the signal
In short: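 Chemicals are dosed onto primary human umbilical vein endothelium (3C system). After 24 h, ICAM-1 is measured by ELISA, and responses are fitted bidirectionally relative to DMSO.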

[12] = read-out: Monokine induced gamma interferon (MIG), CXCL9 (gene 4283); experiment: BSK_3C_MIG: BioMAP Diversity Plus: 3C Assay for Monokine induced gamma interferon (MIG) Biomarker Activity (AID 2283021); settings: primary human endothelial cells (HUVEC); actives raise or lower the signal
In short: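 Endothelial primary cells (human umbilical vein) are dosed with test chemical in the 3C system. MIG levels are measured by ELISA at 24 h and fitted in both directions relative to DMSO.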

[13] = read-out: Urokinase-type plasminogen activator receptor (uPAR), PLAUR (gene 5329); experiment: BSK_4H_uPAR: BioMAP Diversity Plus: 4H Assay for Urokinase-type plasminogen activator receptor (uPAR) Biomarker Activity (AID 2283030); settings: primary human endothelial cells (HUVEC); actives raise or lower the signal
In short: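 Endpoint derived via bidirectional curve fitting against DMSO baseline; readout was ELISA detection of uPAR on umbilical vein endothelial cells at 24 h post-treatment, with SRB-stained parallel cultures assessing cytotoxicity.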

[14] = read-out: Monokine induced gamma interferon (MIG), CXCL9 (gene 4283); experiment: BSK_BE3C_MIG: BioMAP Diversity Plus: BE3C Assay for Monokine induced gamma interferon (MIG) Biomarker Activity (AID 2283035); settings: primary human bronchial epithelial cells; actives raise or lower the signal;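 further: MIG protein measured by ELISA in BE3C cultures after 24 h of dosing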
In short: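 Dose cells (human primary bronchial epithelial), incubate 24 h, quantify MIG by ELISA, then fit concentration–response in both directions relative to DMSO control.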

[15] = read-out: Plasminogen activator inhibitor-1 (PAI1), SERPINE1 (gene 5054); experiment: BSK_BE3C_PAI1: BioMAP Diversity Plus: BE3C Assay for Plasminogen activator inhibitor-1 (PAI1) Biomarker Activity (AID 2283037); settings: primary human bronchial epithelial cells; actives raise or lower the signal
In short: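 Values derive from bidirectional fitting against DMSO baseline of PAI-1 levels, measured by ELISA in human bronchial epithelial cells 24 h after compound addition.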

[16] = read-out: urokinase plasminogen activator (uPA), PLAU (gene 5328); experiment: BSK_BE3C_uPA: BioMAP Diversity Plus: BE3C Assay for urokinase plasminogen activator (uPA) Biomarker Activity (AID 2283038); settings: primary human bronchial epithelial cells; actives raise or lower the signal;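 further: uPA protein level quantified by ELISA in cell cultures; uPA read one day after compound addition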
In short: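 Using confluent primary human lung bronchial epithelial cultures, we dosed chemicals, waited 24 h, then ran a uPA ELISA, fitting bidirectionally against DMSO.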

[17] = read-out: Tissue plasminogen activator (tPA), PLAT (gene 5327); experiment: BSK_BE3C_tPA: BioMAP Diversity Plus: BE3C Assay for Tissue plasminogen activator (tPA) Biomarker Activity (AID 2283041); settings: primary human bronchial epithelial cells; actives raise or lower the signal;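 further: tPA level quantified by ELISA one day after compound addition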
In short: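 Gain- or loss-of-signal in tPA, measured by ELISA, derived by bidirectional fitting against DMSO. Cells: human primary bronchial epithelial; read at 24 h after chemical dosing.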

[18] = read-out: serum amyloid A (SAA), SAA1 (gene 6288); experiment: BSK_CASM3C_SAA: BioMAP Diversity Plus: CASM3C Assay for serum amyloid A (SAA) Biomarker Activity (AID 2283049); settings: primary human coronary artery smooth muscle cells; actives raise or lower the signal;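 further: SAA protein level quantified by ELISA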
[19] = read-out: Thrombomodulin, THBD (gene 7056); experiment: BSK_CASM3C_Thrombomodulin: BioMAP Diversity Plus: CASM3C Assay for Thrombomodulin Biomarker Activity (AID 2283051); settings: primary human coronary artery smooth muscle cells; actives raise or lower the signal;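 further: thrombomodulin protein level measured by ELISA 24 h after dosing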
[20] = molecular target: Estrogen-related receptor gamma (Homo sapiens) (UniProt P62508); experiment: ATG_ERRg_TRANS: Attagene TRANS-FACTORIAL HepG2 Assay for human Estrogen-Related Receptor gamma (ERRg) (AID 2282977; active means hit-call score of the fitted dose curve at least 0.9, where 1 is the maximum;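 further: hits increase reporter signal over DMSO so potencies reflect activators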); settings: HepG2 Attagene TRANS reporter, ERRg transactivation
In short: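 Induction of reporter transcripts through a chimeric NR-Gal4 protein is quantified in transfected human HepG2 liver cells after 24 h chemical exposure, using RT-PCR with capillary electrophoresis detection and DMSO as baseline.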

Measured: AC50

Sequence of Estrogen-related receptor gamma (Homo sapiens) (P62508 whole entry, looked up, the tested form may be a part): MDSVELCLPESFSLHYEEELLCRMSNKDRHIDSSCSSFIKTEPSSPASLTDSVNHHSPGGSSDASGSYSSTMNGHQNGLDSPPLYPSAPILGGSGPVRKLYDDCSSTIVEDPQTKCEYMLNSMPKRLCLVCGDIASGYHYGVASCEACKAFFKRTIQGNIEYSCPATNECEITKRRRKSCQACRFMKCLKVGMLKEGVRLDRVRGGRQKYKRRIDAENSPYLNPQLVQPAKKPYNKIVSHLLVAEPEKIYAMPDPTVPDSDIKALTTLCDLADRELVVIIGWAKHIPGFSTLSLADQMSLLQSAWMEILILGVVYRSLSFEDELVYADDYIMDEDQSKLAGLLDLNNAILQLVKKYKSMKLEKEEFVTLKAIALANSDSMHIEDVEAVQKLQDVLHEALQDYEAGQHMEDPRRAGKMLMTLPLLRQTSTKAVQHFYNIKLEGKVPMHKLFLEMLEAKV
Sequence of Estrogen receptor beta (Homo sapiens) (Q92731 whole entry, looked up, the tested form may be a part): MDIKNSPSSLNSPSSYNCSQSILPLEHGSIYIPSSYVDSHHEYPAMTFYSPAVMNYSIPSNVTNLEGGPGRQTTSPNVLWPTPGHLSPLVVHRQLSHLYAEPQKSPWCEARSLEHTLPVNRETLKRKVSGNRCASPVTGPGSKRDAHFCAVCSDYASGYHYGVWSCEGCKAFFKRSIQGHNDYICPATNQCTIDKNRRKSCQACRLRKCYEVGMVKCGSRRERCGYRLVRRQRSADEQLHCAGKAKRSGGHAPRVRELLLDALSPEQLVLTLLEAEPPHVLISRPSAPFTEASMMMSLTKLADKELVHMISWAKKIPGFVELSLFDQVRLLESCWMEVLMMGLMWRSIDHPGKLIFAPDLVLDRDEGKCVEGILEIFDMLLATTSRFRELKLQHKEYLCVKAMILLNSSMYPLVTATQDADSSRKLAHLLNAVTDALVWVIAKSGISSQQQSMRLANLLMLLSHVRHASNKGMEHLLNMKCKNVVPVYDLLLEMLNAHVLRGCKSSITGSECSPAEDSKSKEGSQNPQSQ
Sequence of Bile acid receptor (Homo sapiens) (Q96RI1 whole entry, looked up, the tested form may be a part): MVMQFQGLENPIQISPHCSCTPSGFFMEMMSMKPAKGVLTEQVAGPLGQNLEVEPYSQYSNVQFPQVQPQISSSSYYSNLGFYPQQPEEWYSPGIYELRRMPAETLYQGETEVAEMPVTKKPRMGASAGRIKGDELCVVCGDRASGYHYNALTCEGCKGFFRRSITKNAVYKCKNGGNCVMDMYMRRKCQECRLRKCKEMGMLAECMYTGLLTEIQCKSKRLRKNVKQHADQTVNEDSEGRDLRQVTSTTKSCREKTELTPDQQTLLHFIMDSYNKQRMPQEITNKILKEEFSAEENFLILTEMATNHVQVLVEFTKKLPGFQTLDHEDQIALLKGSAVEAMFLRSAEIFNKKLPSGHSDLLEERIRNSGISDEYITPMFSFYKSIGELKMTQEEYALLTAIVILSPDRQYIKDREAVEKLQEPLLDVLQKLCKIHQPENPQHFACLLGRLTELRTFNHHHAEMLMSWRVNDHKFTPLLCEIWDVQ
Sequence of Retinoic acid receptor RXR-alpha (Homo sapiens) (P19793 whole entry, looked up, the tested form may be a part): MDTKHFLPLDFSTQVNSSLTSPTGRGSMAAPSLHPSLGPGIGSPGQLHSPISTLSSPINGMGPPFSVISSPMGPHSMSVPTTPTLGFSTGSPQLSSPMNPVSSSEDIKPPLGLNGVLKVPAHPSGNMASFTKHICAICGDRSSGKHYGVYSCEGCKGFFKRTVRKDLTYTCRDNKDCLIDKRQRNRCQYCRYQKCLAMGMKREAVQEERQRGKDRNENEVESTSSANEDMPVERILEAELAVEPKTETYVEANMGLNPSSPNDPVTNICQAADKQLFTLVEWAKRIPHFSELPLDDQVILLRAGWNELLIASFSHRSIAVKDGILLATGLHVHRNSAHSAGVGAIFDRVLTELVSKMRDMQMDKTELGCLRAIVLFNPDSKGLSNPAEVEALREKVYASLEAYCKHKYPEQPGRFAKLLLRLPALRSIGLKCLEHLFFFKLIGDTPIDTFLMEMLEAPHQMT

CN(C)N
inactive: [1] | [2] | [3] | [4] | [5]

COc1ncc(F)c2nc(S(=O)(=O)Nc3c(F)cccc3F)nn12
inactive: [6] | [7]

CC(C)(O)C#N
inactive: [1] | [2] | [8] | [3] | [4]

CCOP(O)OCC
inactive: [1] | [8] | [3]

COc1ccc(CO)cc1
inactive: [9] | [10] | [11] | [12] | [13] | [14] | [15] | [16] | [17] | [18] | [19] | [7]
active: [15] 0.308 µM

CCC(=O)c1ccc(Cl)cc1
inactive: [1] | [2] | [8] | [3]

C#CC1(O)CCCCC1
inactive: [20]

CNC(=N[N+](=O)[O-])NCC1CCOC1 (configuration not stated)
inactive: [9] | [1] | [2] | [8] | [3] | [4]

Oc1cc(Cl)ccc1Cl
not listed: [1] | [2] | [3] | [5] | [6] | [9] | [20]
inactive: all other assays above

O=c1[nH]c(Cl)c(Cl)cc1Cl
not listed: [1] | [2] | [3] | [4] | [6] | [8]
inactive: all other assays above

CC(C)c1ccc(O)cc1
inactive: [20] | [8] | [3] | [4]
active: [1] 50 µM

Nc1ccc(Cl)c(Cl)c1
inactive: [20] | [1] | [2] | [8] | [3] | [7] | [5]
active: [4] 1.14 µM

CCN(CC)C(=S)S
inactive: [6]

O=[N+]([O-])c1cc([N+](=O)[O-])c2ccccc2c1
inactive: [20]

Nc1ccccc1C(=O)Oc1ccc2ccccc2c1
active: [6] 18.1 µM

CCC(C)c1cc(C(C)(C)C)cc(-n2nc3ccccc3n2)c1O (configuration not stated)
inactive: [9]

CC(=O)/C=C/c1ccccc1
inactive: [10] | [11] | [12] | [13] | [14] | [15] | [16] | [17] | [18] | [19]

C=CC(=O)OCC(CC)CCCC (configuration not stated)
active: [3] 4.45 µM
not listed: [6] | [9]
inactive: all other assays above

Clc1ccc(-c2ccccc2)cc1
active: [6] 55.7 µM | [10] 30.5 µM
not listed: [1] | [2] | [3] | [4] | [8]
inactive: all other assays above

CCNCC
inactive: [20]

C[N+](C)(C)CC(=O)[O-]
inactive: [6] | [5]

O=CNC(N1CCN(C(NC=O)C(Cl)(Cl)Cl)CC1)C(Cl)(Cl)Cl (configuration not stated)
inactive: [6] | [20] | [1] | [2] | [3] | [4] | [5]

COC(=O)COc1ccc(Cl)cc1Cl
inactive: [20]

CC(C)COP(=O)(OCC(C)C)OCC(C)C
inactive: [9] | [10] | [11] | [12] | [13] | [14] | [15] | [16] | [17] | [18] | [19]

ClC1=C(Cl)[C@]2(Cl)[C@@H]3[C@@H](Cl)[C@H](Cl)C[C@@H]3[C@@]1(Cl)C2(Cl)Cl
inactive: [6] | [20] | [9]

CC(C)C#N
inactive: [3] | [4]

Cc1cc(C)c(C2=C(OC(=O)CC(C)(C)C)C3(CCCC3)OC2=O)c(C)c1
inactive: [6] | [9] | [1] | [2] | [8] | [3] | [4]

[Cl][Sb]([Cl])[Cl]
inactive: [7] | [5]

— PubChem BioAssay (EPA / NIEHS)
